Screening results (PubChem BioAssay)
Only some compounds are listed: those with a hit (about 4% of all), similar ones and a draw of the others.
TWEAK Fn14 block: inhibitors of TWEAK-Fn14 signaling, primary screen, luciferase reporter cells, uHTS. TWEAK-stimulated Fn14 reporter cells, luciferase luminescence, 8 h. inhibition, % at 10 µM. 360,000 tested, 2% active. AID 1159606, 2016; in the data active means inhibition above about 50%
EBV LMP1 NFkB: EBV LMP1-driven NF-kappaB luciferase reporter inhibitors, primary screen, cell-based, luminescence, single point. LMP1-induced NF-kappaB luciferase reporter cells. inhibition, % at 12.5 µM. 350,000 tested, 0.69% active; in the data active means inhibition above about 41%; inconclusive means no clear call, values can overlap the other calls;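 further: 0% = neutral control wells and 100% = reference inhibitor control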
TROY NFkB inh: inhibitors of TROY-driven NF-kB signaling, primary screen, Q293 LMP1-TROYcd cells, NF-kB luciferase, uHTS | AID 1347056, 2019 | inhibition, % at 10 µM | 360,000 tested, 0.98% active | Q293 LMP1-TROYcd NF-kB luciferase reporter, 4 h;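 active means compounds whose plate-normalised and pattern-corrected inhibition of the luciferase reporter signal at the single screening dose is 50% or more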
MITF TRPM1 inh: inhibitors of MITF-dependent TRPM1 promoter reporter, primary screen, cell-based, SK-MEL-5, single point, luciferase; SK-MEL-5 TRPM1 promoter luciferase, 24 h; inhibition, % at 12.5 µM; 330,000 tested, 0.83% active; AID 488899, 2010;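 active means mean inhibition across replicates of 60% or more, whatever share of single replicates reaches that level; inconclusive means some that reach 60%, reason not given; inactive means mean inhibition across replicates below 60%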
Peg3 prom inh: Peg3 promoter-driven luciferase inhibitors, primary screen, cell-based, HeLa, luciferase luminescence | HeLa PEG-Prom luciferase reporter, overnight | inhibition, % at 20 µM | 360,000 tested, 1.7% active | AID 588405, 2011;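 active means inhibition of at least 50% at 20 µM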
HIF-2a inh: HIF-2a reporter inhibitors, primary screen, luminescence, 786-0 RCC cells. 786-0 RCC cells HIF-2a reporter, luciferase luminescence, overnight. inhibition, % at 18.8 µM. 360,000 tested, 0.72% active;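 active means inhibition of the luminescence signal of 40% or more relative to plate controls, in a single-dose primary screen at 18.75 µM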
An asterisk follows results filed as active; ? = inconclusive; / = not tested or not shown.

SMILES	TWEAK Fn14 block	EBV LMP1 NFkB	TROY NFkB inh	MITF TRPM1 inh	Peg3 prom inh	HIF-2a inh
O=C(Nc1nnc(-c2ccc3c(c2)CCCC3)o1)c1c(F)cccc1F	53*	-6	22	-21	-69	-65
Cc1cnc(NC(=O)COc2ccccc2Cl)s1	96*	66*	59*	48	43	25
COc1ccccc1Nc1ncnc2c1c(C)c(C)n2CCO	-48	-12	-30	-35	-106	-163
CSc1nc(N)nc2c1ncn2CC(=O)NCc1ccccc1	24	88*	21	0	1	5
N#Cc1nc(Nc2cccc(Cl)c2)c2ncn(C3CCCC3)c2n1	87*	-63	1	-13	-181	-150
Cc1csc2nc(COC(=O)CNC(=O)c3ccc(Cl)cc3)cc(=O)n12	11	1	-11	-5	2	8
CC(=O)c1cc(NC(=O)c2ccc(C)cc2)c(=O)oc1/C=C/N(C)C	0	-4	54*	-13	-96	-42
NC(=S)N/N=C/c1cccc(O)c1O	-28	-11	-27	16	-4	3
Cc1cc(N)n2ncc(-c3ccc(Cl)cc3)c2n1	-8	-36	-81	-37	-193	-216
COc1ccc(OC)c2[nH]c(=O)c(CCNC(=O)c3ccc(S(=O)(=O)N(C)C)cc3)cc12	-7	69*	-10	1	15	21
CC(C)c1ccc(NC(=O)Nc2nc(C(N)C(C)C)cs2)cc1 (stereo not given)	0	/	5	/	96*	-10
CC(C)[C@@H](C(=O)N1CCCC1)N1C(=O)N2CCc3c([nH]c4ccccc34)[C@@]2(C)C1=O	8	1	3	-2	11	11
CN(C)C(=O)c1ccc(N=Nc2c(O)c3ccccc3[nH]c2=O)cc1	19	15	-11	4	-80	-137
O=C(NC12CC3CC(CC(C3)C1)C2)c1ccc(-c2ccccc2Cl)o1	64*	-53	/	-19	-341	-151
O=CN1c2ccccc2CSc2ccccc21	-27	/	-27	/	24	27
CCOc1ccccc1/C=N/NC(=O)c1nnn(-c2nonc2N)c1CN1CCC(C)CC1	-34	-3	-48	-22	44	-7
CCOC(=O)C1CCN(C(=O)c2sccc2Cl)CC1	-2	3	-1	0	7	9
CN(C)Cc1ccc(CNC(=O)COc2ccc3ccccc3c2)cc1	21	-13	-24	-7	-51	-66
COc1ccc(OC)c(NC(=O)c2cnc3n(c2=O)CCS3)c1	8	-16	-26	-7	-40	-99
CC[C@@]12C(=O)N(c3cccc(F)c3)C(=O)N1[C@H](c1ccc(Br)cc1)[C@@H]1C(=O)N(C(C)(C)C)C(=O)[C@@H]12	22	1	-13	-3	9	12
Cc1ccc(S(=O)(=O)NC(=NCc2ccccc2)c2ccc(F)cc2)cc1	7	-5	-12	0	51*	26
Cc1ccc(O)c(-c2[nH]ncc2C(=O)c2ccc(Cl)cc2)c1	34	-3	-4	12	10	11
CC1Sc2ccc(S(=O)(=O)CCC(=O)N3CCN(c4ccccc4F)CC3)cc2NC1=O (stereo not given)	7	6	14	14	43	11
CC1(C(=O)Nc2cccc(OC(F)(F)F)c2)Cc2c(-c3ccc4c(c3)OCO4)ccnc2O1 (stereo not given)	0	/	23	/	25	-4
Cc1ccc(-c2csc3nc(SCC(N)=O)n(Cc4ccccc4)c(=O)c23)cc1	13	-2	10	-1	53*	7
SMILES	TWEAK Fn14 block	EBV LMP1 NFkB	TROY NFkB inh	MITF TRPM1 inh	Peg3 prom inh	HIF-2a inh
CC1CCCCC1NC(=O)C1CCC(CNS(=O)(=O)c2ccc3c(c2)C(C)(C)C(=O)N3C)CC1 (stereo not given)	3	/	-7	/	8	12
Cc1ccc(SCC(=O)Nc2ccc(N3CCOCC3)cc2)cc1C	-4	-2	-11	/	0	-1
COc1ccc(COC[C@H](C)[C@H](O)[C@@H](C)[C@H]2OC(=O)[C@@H]2C)cc1	-3	0	-22	3	1	-3
C[C@@H]1O[C@@H]1P(=O)(O)O	-3	75*	-3	-3	3	-2
Cc1ccc(Nc2nnc(SCC(=O)NCCN3C(=O)CSC3=O)s2)cc1	-21	-18	-27	-13	-84	-99
CC(C)(C)OC(=O)N1CCCC1C(=O)NCCc1ccccc1 (stereo not given)	79*	-5	/	-13	9	-2
COc1ccc(C(C(=O)NC2CCCCC2)N(Cc2ccco2)C(=O)c2snc(C(N)=O)c2N)cc1 (stereo not given)	20	-26	18	13	58*	12
CC(=O)NCCc1ccc(C(=O)COC(=O)c2cc(C)oc2C)cc1	0	-7	-19	-16	-111	-40
O=C(NC(Cc1c[nH]c2ccccc12)C(=O)N/N=C/c1ccc(Cl)cc1)c1cccs1 (stereo not given)	53*	-15	29	19	36	19
CC(C)C[C@H](CO)Nc1nc(Nc2cccc(Cl)c2)c2ncn(C(C)C)c2n1	79*	-11	47	/	37	-13
O=c1cc(-c2ccccc2O)nc(-c2ccccc2)[nH]1	53*	2	57*	-9	-16	-54
COC(=O)c1ccc(CNC(=O)c2ccc(S(=O)(=O)N(C)c3ccccc3OC)cc2)cc1	24	-12	20	1	0	-2
O=C(NCC(=O)N(c1cccnc1)C(C(=O)NC1CCCCC1)c1ccccc1F)c1ccco1 (stereo not given)	9	-5	-2	4	10	3
CCC(=O)Nc1cccc(-c2ccc(N3CCC(C)CC3)nn2)c1	60*	19	22	-9	-124	9
O=c1c2c(nc3cc(-c4ccccc4Cl)[nH]n13)CCS2	63*	-14	-2	-73	-203	-144
Cc1c(C(=O)NCC2COc3ccccc3O2)oc2ccc(S(=O)(=O)N3CC(C)CC(C)C3)cc12 (stereo not given)	5	13	4	22	32	17
COc1ccc(-c2cc(C(=O)N3CCN(c4ncccn4)CC3)c3ccccc3n2)cc1	-2	-5	-43	-51	-67	-247
O=C(/C=C/Nc1ccc(F)cc1F)c1cccs1	60*	3	10	12	12	-7
O=C(C[C@@H]1C/C=C/CC[C@H](Cc2ccc(F)cc2)C(=O)OC[C@@H](Cc2ccccc2)NC1=O)N[C@H](CO)Cc1ccccc1	1	-143	4	91*	82*	9
Cn1c(NCCN2CCCC2)nc2cc(-c3cccc(C(F)(F)F)c3)sc2c1=O	-35	/	-62	/	58*	-76
COc1ccc(CN(C)C(=O)c2cc(-c3ccc(OC)c(OC)c3)nc3ccccc23)c(OC)c1	8	3	13	13	22	10
CCOC(=O)C1=C(CNCc2ccccc2Cl)NC(=O)NC1c1ccc2c(c1)OCO2 (stereo not given)	80*	-9	/	-1	21	16
OC1(c2cccc(C(F)(F)F)c2)CCN(c2ncnc3c2[nH]c2ccc(F)cc23)CC1	98*	44*	77*	34	105*	1
